PubChem BioAssay (Tox21)
Records with an inconclusive call do not appear. Where a call stands in place of a potency, no number is given. Activity calls are given as the source filed them. The call rests on the fitted dose curve; in most records, active means well fitted inhibition curve with a large enough effect in the repeat runs; inconclusive means weak or mixed curves, or effect the other way; inactive means no such curve, though single readings can be large or run the other way.

Target: Nuclear receptor ROR-gamma (Homo sapiens) (UniProt P51449)
Assay: qHTS assay to identify small molecule antagonists of the retinoid-related orphan receptor gamma (ROR-gamma) signaling pathway (AID 1159521; further: nearly all actives have a fitted effect of over 50% in size)
Settings: Tet-on RORgamma CHO cells, RORE-luciferase, 16 h; series mostly up to 92.4 µM
From the text: U.S. Tox21 Program National Center for Advancing Translational Sciences [NCATS] NIH Chemical Genomics Center [NCGC] U.S. Environmental Protection Agency [EPA] National Institutes of Environmental Health Sciences [NIEHS] National Toxicology Program [NTP] U.S. Food and Drug Administration [FDA] Tox21 Assay Overview: Nuclear steroid hormone receptors are involved in many biological processes including inflammatory responses, cell proliferation, and apoptosis. Environmental factors or compounds disrupting these nuclear receptor pathways and gene expression may promote susceptibility to immunotoxicants and autoimmune diseases. One important group of these expression factors are the retinoid-related orphan receptors. To assess compounds that may interfere with the retinoid-related orphan receptor gamma (ROR-gamma) transcription factor, a cell-based luciferase assay was used. The CHO cell-based assay utilizes a TET-inducible ROR expression factor and ROR response element-LUC reporter gene. Reporter gene activity was induced using Doxycycline Hyclate and measured after 16 hr incubation. Tet-on ROR gamma CHO cells were used to screen against the Tox21 10K compound library for ROR gamma antagonists by quantification of decreased reporter gene activity in terms of decreased luminescence.
Tox21 Assay Protocol Summary: Tet-on ROR gamma CHO cells were dispensed at 1,000 cells in 4 uL of culture medium per well into white wall/solid bottom 1536-well plates using a Multidrop Combi (Thermo Scientific, Waltham, MA) dispenser. Following incubation at 37 C and 5% CO2 for 4 hr, 23 nL of compounds dissolved in DMSO, positive controls or DMSO only were transferred by a Pintool station (Kalypsys, San Diego, CA) and after 2 hr incubation at 37 C, one ul of 1 uM (final concentration) of Doxycycline Hyclate was added to all the wells by using a Flying Reagent Dispenser (FRD) (Aurora Discovery, San Diego, CA). After 16 hr incubation at 37 C and 5% CO2, 5 uL of ONE-Glo reagent (Promega Corporation, Madison, WI) was added to each assay plate using FRD. After 30 min incubation at room temperature, luminescence was quantified on a ViewLux plate reader (Perkin Elmer, Waltham, MA).
Potency means the concentration at half of the fitted maximal effect.

SMILES	Potency
CC/C(=N\OC/C=C/Cl)C1=C(O)CC(C2CCOCC2)CC1=O (stereo not given)	inactive
CCC(C)(NC(=O)c1cc(Cl)c(C)c(Cl)c1)C(=O)CCl (stereo not given)	6.15 µM (active)
CC(=O)NC1CCSC1=O (stereo not given)	inactive
NS(=O)(=O)C(F)(F)C(F)(F)C(F)(F)C(F)(F)C(F)(F)C(F)(F)C(F)(F)C(F)(F)F	54.5 µM (active)
COP(=S)(OC)Oc1cc(Cl)c(I)cc1Cl	inactive
CC(C)(CCl)C(=O)Cl	inactive
O=C(CBr)c1ccccc1	inactive
C/C(=C\c1ccccc1)[N+](=O)[O-]	19.3 µM (active)
Brc1ccccc1	inactive
O=C(Nc1ccccc1)Nc1cnns1	inactive
CC(C)=CCOc1c2occc2cc2ccc(=O)oc12	inactive
O=C=Nc1ccc(Cl)cc1	inactive
COC1=CC(=O)O[C@@H](CCc2ccccc2)C1	inactive
CCOC(=O)C(Cl)C(C)=O (stereo not given)	inactive
N#Cc1cc(I)c(O)c(I)c1	24.3 µM (active)
COC(C)(C)CCC[C@H](C)C/C=C/C(C)=C/C(=O)OC(C)C	inactive
CCOc1ccc(C(C)(C)COCc2cccc(Oc3ccccc3)c2)cc1	inactive
O=C(C(Cl)(Cl)Cl)C(Cl)(Cl)Cl	inactive
O=C(O)C(F)(F)C(F)(F)C(F)(F)C(F)(F)C(F)(F)C(F)(F)C(F)(F)C(F)(F)C(F)(F)F	inactive
CCCCCCCCCCOC(=O)c1ccccc1C(=O)OCCCCCCCCCC	inactive

SMILES	Potency
ClCc1ccccc1	inactive
CC(C)(Cl)[N+](=O)[O-]	inactive
CCOC(=O)CBr	inactive
CCCCN=C=O	inactive
CN(N=O)c1ccc([N+](=O)[O-])cc1	inactive
COC(N)=O	inactive
O=[N+]([O-])C(Br)(CO)CO	48.6 µM (active)
O=Cc1ccc(Cl)cc1Cl	inactive
CCCCC(CC)COP(=O)(Oc1ccccc1)Oc1ccccc1 (stereo not given)	inactive
CC1C(=O)C[C@]2(C(C)C)C[C@H]12 (stereo not given in full)	inactive
O=C1NCN(c2ccccc2)C12CCN(CCCOc1ccc(F)cc1)CC2	23.7 µM (active)
COC(=O)C(Br)CBr (stereo not given)	inactive
O=S1OC[C@@H]2[C@H](CO1)[C@]1(Cl)C(Cl)=C(Cl)[C@@]2(Cl)C1(Cl)Cl (stereo not given in full)	54.5 µM (active)
O=[N+]([O-])c1cc(C(F)(F)F)cc([N+](=O)[O-])c1Cl	inactive
O=C(O)C(F)(F)C(F)(F)C(F)(F)C(F)(F)C(F)(F)C(F)(F)C(F)(F)C(F)(F)C(F)(F)C(F)(F)F	inactive
CCC(COC(=O)c1cc(OC)c(OC)c(OC)c1)(c1ccccc1)N(C)C (stereo not given)	inactive
CCCCOC(=O)c1ccccc1C(=O)OCc1ccccc1	inactive
C=CC(=O)OC(C)(C)C	inactive
OCCCBr	inactive
N#Cc1ccc(Cl)cc1	inactive
